From PubChem BioAssay AID604 (The Scripps Research Institute Molecular Screening Center, 2007)
The campaign covered roughly 60,000 compounds. About 210 (0.35%) were called active. The sample holds actives, similar compounds and a random draw of the others, so the mix is not that of the screen.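 Rule for the calls: active = inhibition above the screen-wide mean inhibition plus 3 SD (cut at about 18% in these data); inactive = the rest.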

Biological target: Rho-associated protein kinase 2 (Homo sapiens) (UniProt O75116)
Experiment: ROCK2 enzymatic activity blockers – biochemical, high-throughput, luminescence, primary screen (AID 604);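 note: plate controls were DMSO wells for no effect and Y-27632 control wells after no-enzyme background subtraction for full effect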
Conditions: purified ROCK2, Kinase-Glo ATP depletion luminescence; at 6 µM; hits give high values

Chain of Rho-associated protein kinase 2 (Homo sapiens) (O75116 whole entry, looked up): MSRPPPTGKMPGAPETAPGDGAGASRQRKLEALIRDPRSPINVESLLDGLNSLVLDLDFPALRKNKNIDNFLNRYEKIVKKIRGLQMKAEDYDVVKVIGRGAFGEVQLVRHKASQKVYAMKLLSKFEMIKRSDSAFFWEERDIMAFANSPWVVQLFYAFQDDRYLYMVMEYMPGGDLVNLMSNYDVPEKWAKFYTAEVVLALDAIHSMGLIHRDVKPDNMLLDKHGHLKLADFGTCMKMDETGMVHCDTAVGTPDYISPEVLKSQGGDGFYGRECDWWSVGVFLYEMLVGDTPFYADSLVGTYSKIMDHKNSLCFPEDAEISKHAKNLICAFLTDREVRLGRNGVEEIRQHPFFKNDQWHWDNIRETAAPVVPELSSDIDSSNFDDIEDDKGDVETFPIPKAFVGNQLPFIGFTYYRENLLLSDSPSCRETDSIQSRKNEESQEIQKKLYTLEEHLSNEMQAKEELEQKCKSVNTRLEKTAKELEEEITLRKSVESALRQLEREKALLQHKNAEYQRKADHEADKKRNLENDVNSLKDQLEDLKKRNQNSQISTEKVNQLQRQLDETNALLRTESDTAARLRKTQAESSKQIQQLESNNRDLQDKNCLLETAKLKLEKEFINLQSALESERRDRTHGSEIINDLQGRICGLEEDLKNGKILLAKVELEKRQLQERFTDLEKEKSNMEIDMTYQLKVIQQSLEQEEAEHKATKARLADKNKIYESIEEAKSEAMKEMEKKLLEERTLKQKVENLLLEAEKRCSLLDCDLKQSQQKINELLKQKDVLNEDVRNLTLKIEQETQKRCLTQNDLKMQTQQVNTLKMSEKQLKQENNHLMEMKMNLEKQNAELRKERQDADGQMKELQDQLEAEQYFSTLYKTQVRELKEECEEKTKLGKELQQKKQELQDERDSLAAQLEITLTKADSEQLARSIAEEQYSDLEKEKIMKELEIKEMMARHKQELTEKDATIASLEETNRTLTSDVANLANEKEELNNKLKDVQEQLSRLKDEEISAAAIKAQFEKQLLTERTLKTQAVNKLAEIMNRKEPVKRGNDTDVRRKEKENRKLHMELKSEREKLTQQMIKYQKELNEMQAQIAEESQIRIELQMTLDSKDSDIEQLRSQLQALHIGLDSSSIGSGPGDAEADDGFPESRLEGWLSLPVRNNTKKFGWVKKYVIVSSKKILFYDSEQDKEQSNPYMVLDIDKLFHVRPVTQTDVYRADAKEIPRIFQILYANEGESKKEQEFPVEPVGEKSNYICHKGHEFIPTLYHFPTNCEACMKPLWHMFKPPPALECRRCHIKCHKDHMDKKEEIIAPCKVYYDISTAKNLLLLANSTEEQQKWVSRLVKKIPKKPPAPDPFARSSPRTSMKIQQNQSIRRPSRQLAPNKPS

Structure (SMILES)	inhibition
CCN(CC)C(=O)CSc1nnc(-c2ccc(S(=O)(=O)NCc3ccccc3Cl)cc2)o1	1.9% (inactive)
O=P(c1ccc2c(c1)OCCO2)(N1CCOCC1)N1CCOCC1	-3.2% (inactive)
COc1cccc(-c2nn(C)c3sc(C(=O)N4CCN(c5ccccc5)CC4)cc23)c1	6.1% (inactive)
O=C(/C(=N\O)n1cncn1)c1ccc(Br)cc1Br	-2.8% (inactive)
COc1cc(NS(=O)(=O)c2ccccc2)ccc1-n1nc(C)cc1C	10.8% (inactive)
CC(=O)c1ccc(NC(=O)N[C@@H](Cc2ccccc2)C(=O)O)cc1	-0.8% (inactive)
CCCC(=O)Nc1ccc(Cl)c(NC(=O)c2ccc(Br)o2)c1	-0.6% (inactive)
NC(=O)Cn1c(=O)oc2ccccc21	-2% (inactive)
O=C(CSc1nnc(-c2ccco2)n1Cc1ccccc1)NC(=O)NCc1ccco1	5.5% (inactive)
COc1ccc(-n2c(SCC(=O)Nc3ccc4c(c3)OCO4)nnc2C(C)N2CCCCC2)cc1 (stereo not given)	1% (inactive)
CSc1ccc(NC(=O)N2CC(C)OC(C)C2)cc1 (stereo not given)	6.5% (inactive)
CCc1ccc2oc(-c3ccc(N)cc3)nc2c1	4.1% (inactive)
Cc1c(NC(=O)C(C)OC(=O)c2cc3c4ccccc4n(C)c3s2)c(=O)n(-c2ccccc2)n1C (stereo not given)	5.5% (inactive)
Fc1ccc(Cn2nnnc2C(c2cccs2)N2CCCCCC2)cc1 (stereo not given)	4.1% (inactive)
CCCCCC(=O)Nc1ccc2oc(-c3ccncc3)nc2c1	22.3% (active)
COCCN1C(=O)c2oc3c(C)cc(C)cc3c(=O)c2C1c1cccc(O)c1 (stereo not given)	-3% (inactive)
CCc1c(C)nc(N2CCN(Cc3ccccc3)CC2)[nH]c1=O	-0.6% (inactive)
COc1cc(=O)[nH]c(=O)n1C(=O)Cc1ccccc1	-0.6% (inactive)
CCOC(=O)Cc1csc(NC(=O)CN(C)S(=O)(=O)c2ccc3c(c2)CCC(=O)N3)n1	2.4% (inactive)
COc1ccc(C(=O)Nc2c(N)nc(SCC(=O)N3CCC(C)CC3)[nH]c2=O)cc1OC	1.5% (inactive)
COc1ccc(Cc2nnc(NS(=O)(=O)Cc3ccccc3)s2)cc1	-0.2% (inactive)
CCCCC(=O)N1CC2(C)CN(C(=O)CCCC)CC(C)(C1)C2=O	3.9% (inactive)
COc1ccc(CCNC(=O)CCCCn2c(=O)[nH]c3ccccc3c2=O)cc1OC	4.9% (inactive)
CCOC(=O)C1=C(C)NC(C)=C(C(=O)OCC)C1c1ccccn1	-6.7% (inactive)
CC1Cc2ccccc2N1C(=O)CSc1nnc(-c2ccc(S(=O)(=O)N3CCCCC3)cc2)o1 (stereo not given)	-4.4% (inactive)
O=C(NCCCN1CCN(Cc2ccccc2)CC1)C1CCN(S(=O)(=O)N2CCCC2)CC1	2.6% (inactive)
CCCOC(=O)c1cc2ccccc2oc1=O	0.3% (inactive)

Structure (SMILES)	inhibition
O=C(c1ccco1)N1CCN(C(=O)C2c3ccccc3Oc3ccccc32)CC1	-3.5% (inactive)
Cc1nnc(NC2=NCCCCC2)o1	-0.7% (inactive)
CN(C)Cc1c(O)ccc2occ(C(O)c3ccccc3)c12 (stereo not given)	2% (inactive)
CC1=C(C(=O)OCc2ccccc2)C(c2ccco2)n2ncnc2N1 (stereo not given)	-9.2% (inactive)
Cc1ccc2[nH]c(=O)c(COC(=O)c3ccccn3)cc2c1	6.5% (inactive)
COC(=O)C(C)n1cnc2c(nnn2-c2cccc(Cl)c2)c1=O (stereo not given)	7.7% (inactive)
CN1CCN(CC(O)COCc2ccc3c(c2)OCO3)CC1 (stereo not given)	5.7% (inactive)
N#CCCn1cnc2ccccc21	0.3% (inactive)
Cc1noc(C)c1C(=O)Nc1ccccn1	8.1% (inactive)
Cc1noc(C)c1S(=O)(=O)N1CCCC(C(=O)Nc2nccs2)C1 (stereo not given)	3.5% (inactive)
CCOc1ccc(CCNC(=O)C(CC)n2nc(C)n3c(cc4sccc43)c2=O)cc1OCC (stereo not given)	-3.8% (inactive)
CCOCCCNC(=O)c1c[nH]c2cc(C)ccc2c1=O	-0.3% (inactive)
O=c1c(F)cn(C2CCCO2)c(=O)n1Cc1ccccc1Cl (stereo not given)	-7.2% (inactive)
O=C(c1ccco1)N1CCN(C(=O)C2CC(c3ccc(F)cc3)=NO2)CC1 (stereo not given)	1.1% (inactive)
CCCCC(=O)Nc1ccc2c(c1)C(=O)NC2=O	23.1% (active)
c1ccc2c(NCC3CCCO3)nc(-c3ccncc3)nc2c1 (stereo not given)	5.5% (inactive)
CC(C)Cc1ccc(S(=O)(=O)N2CCN(C(=O)c3ccco3)CC2)cc1	8% (inactive)
O=C(Nc1ccn(Cc2ccc(F)cc2)n1)c1ccncc1	18.1% (inactive)
Cc1oc(CC(C)C)c(CN2CCCC2)c1C(=O)O	0.9% (inactive)
CC(=C1C(=O)c2ccccc2C1=O)N1CCN(c2ccccn2)CC1	7.8% (inactive)
O=C(c1ccc(S(=O)(=O)N2CCOCC2)cc1)N1CCN(c2ccccc2)CC1	2.3% (inactive)
Cc1cc(C(=O)CC#N)c(C)n1CC(F)(F)F	3.3% (inactive)
CCOC(=O)C1CCN(C(=O)C2CCN(S(=O)(=O)CC)CC2)CC1	-1.2% (inactive)
CCCOc1ccc(N2CC(C(=O)Nc3ccccn3)CC2=O)cc1 (stereo not given)	2.5% (inactive)
COc1cccc(N(CC(=O)Nc2cccc(F)c2)S(C)(=O)=O)c1	-1.3% (inactive)
O=S(=O)(Nc1ccccn1)c1ccc(Oc2ccccc2)cc1	-6.5% (inactive)
CCn1c(CSc2ncccn2)nnc1SCC(=O)N1c2ccccc2CC1C (stereo not given)	1.2% (inactive)

Structure (SMILES)	inhibition
COC(=O)c1[nH]c2ccccc2c1NS(=O)(=O)c1ccc(OC)cc1OC	5.9% (inactive)
Cc1cccc(Cn2c(N3CCN(c4ccccc4)CC3)nc3c2c(=O)n(C)c(=O)n3C)c1	5.3% (inactive)
CC(C(=O)N1CCOCC1)N1c2cccc3cccc(c23)S1(=O)=O (stereo not given)	11.3% (inactive)
Cc1cccc(OCc2nnc(SCC(=O)N3CCN(C(=O)c4ccco4)CC3)n2C)c1C	3.2% (inactive)
Cc1ccc(N(CC(O)CN2CCCC2)S(=O)(=O)c2ccccc2)cc1 (stereo not given)	1.4% (inactive)
CCCCN(C)C(=O)c1ccc2c(c1)N(CC)C(=O)c1ccccc1S2(=O)=O	-4.8% (inactive)
CCOc1ncccc1C(=O)OCc1cn2cc(Cl)ccc2n1	12.7% (inactive)
Nn1c(SCC(=O)NC(=O)NC2CCCC2)nnc1-c1ccccc1F	12.5% (inactive)
CCC(C)(NC(=O)c1ccccn1)C(=O)NC1CCCCC1 (stereo not given)	-0.8% (inactive)
CCC(Sc1nncn1C)C(=O)Nc1nnc(-c2ccc(Cl)cc2)s1 (stereo not given)	3.6% (inactive)
CCC1(C)N(O)C(C)(C)C(c2ccc(OC)cc2)=[N+]1[O-] (stereo not given)	2.5% (inactive)
O=c1c(-c2ccc3c(c2)OCCO3)c(C(F)(F)F)oc2cc(O)cc(O)c12	-3.1% (inactive)
Cc1cccc2cc(CN(Cc3nnnn3Cc3ccccc3)C3CCCC3)c(=O)[nH]c12	-0.6% (inactive)
CCOC(=O)N1CCN(Cc2nc3c(c(=O)n(C)c(=O)n3C)n2Cc2ccccc2)CC1	2.4% (inactive)
CCn1c(=N)n(CC(=O)c2cccc(OC)c2)c2ccccc21	-1.1% (inactive)
Cc1nn(-c2ccccc2)c(C)c1C(=O)OCC(=O)NC(=O)NC1CCCCC1	1.4% (inactive)
CC(C)=C(NC(=O)c1ccco1)C(=O)NCCc1nc2ccccc2[nH]1	1.2% (inactive)
O=C(CSc1nnc2scc(-c3ccc(F)cc3)n12)NCc1ccco1	2.1% (inactive)
Cc1noc(COc2ccccc2OCC(O)CNC(C)(C)C)n1 (stereo not given)	1.2% (inactive)
CC1CCC(NS(=O)(=O)c2ccc3c(c2)n(C)c(=O)c(=O)n3C)CC1 (stereo not given)	3.2% (inactive)
O=C(Nc1nc(-c2ccc3c(c2)OCO3)cs1)c1ccncc1	-1.2% (inactive)
COc1ccc(N2CC(C)Cn3c2nc2c3c(=O)n(Cc3ccccc3F)c(=O)n2C)c(OC)c1 (stereo not given)	-0.2% (inactive)
CCSc1nc(=S)n(CC)c(C)c1C(C)=O	0.9% (inactive)
COc1cc2c(cc1OC)C(c1ccncc1)CC(=O)N2 (stereo not given)	9.6% (inactive)
COC(=O)c1cc(OC)c(OC)cc1NC(=O)C1CCCO1 (stereo not given)	5.6% (inactive)
O=C(c1cc(-c2ccccc2O)on1)N1CCCC1	-1.5% (inactive)
CS(=O)(=O)N(Cc1nc2sc3c(c2c(=O)[nH]1)CCCC3)C1CCCCC1	-12.6% (inactive)

Structure (SMILES)	inhibition
CC1(C)CC(=O)C=C(NC2CC(C)(C)NC(C)(C)C2)C1	5.7% (inactive)
CCOc1ccccc1NC(=O)CCc1ccc(C)o1	0.9% (inactive)
OCCNCCCCOc1ccccc1F	5.9% (inactive)
C=CCn1c(C)cc(C(=O)CN2C(=O)c3ccccc3C2=O)c1C	2.5% (inactive)
O=C(O)CCSc1nnc(-c2ccccc2)n1-c1ccccc1	2.5% (inactive)
Cc1cn(C2C=CC(CO)O2)c(=O)[nH]c1=O (stereo not given)	6.1% (inactive)
Cc1occc1C(=O)N1CCCc2ccccc21	1% (inactive)
CCc1nnc(NC(=O)CCC(=O)O)s1	-4.5% (inactive)
CCCn1cc(SCC(N)=O)c2ccccc21	4.9% (inactive)
O=C(Nc1ccccc1F)c1cc(S(=O)(=O)N2CCCCC2)cs1	9.5% (inactive)
COc1ccccc1CNC(=O)Cn1cc2c(n1)CCCC2	2.7% (inactive)
O=C(Nn1cnc2ccccc2c1=O)c1ccc(F)cc1Cl	4.2% (inactive)
Cc1ccccc1-c1nc(CS(=O)(=O)CC(=O)N2CCc3ccccc3C2)c(C)o1	-0.8% (inactive)
O=[n+]1c2c(n([O-])c3cc(Br)ccc31)CCC2	-5% (inactive)
CCOC(=O)NC(C(F)(F)F)(C(F)(F)F)P(=O)(c1ccccc1)c1ccccc1	3.9% (inactive)
COc1ccc(N2C(=O)CC(N3CCC(C(N)=O)CC3)C2=O)cc1 (stereo not given)	-1.8% (inactive)
CC(=O)Cc1nsc(NC(=O)c2ccc(COc3ccc(C)cc3)o2)n1	2.4% (inactive)
CCOC(=O)CSc1nnc(NC(=O)c2cccc(S(=O)(=O)N3CCCC3)c2)s1	-2.8% (inactive)
Cc1cc(=O)[nH]c(SCC(=O)N2c3ccccc3CC2C)n1 (stereo not given)	-3.6% (inactive)
O=C1c2oc3ccccc3c(=O)c2C(c2cccc(O)c2)N1c1ccccn1 (stereo not given)	1% (inactive)
O=C(CSc1nnc(-c2cccnc2)n1Cc1ccco1)c1ccc(Cl)cc1	2.8% (inactive)
O=C(NCc1ccco1)C1CCCN(S(=O)(=O)c2cnc[nH]2)C1 (stereo not given)	3.2% (inactive)
Cc1ccc(C2c3c(oc4ccc(C)cc4c3=O)C(=O)N2CCCN2CCOCC2)cc1 (stereo not given)	-2.1% (inactive)
C=CCn1c(=S)[nH]c2nc3c(cc2c1=O)COC(C)(C)C3	8% (inactive)
